Assay results: PubChem BioAssay

test system: Rat fibroblasts (CREF); test: inhibition of PEG-3 promoter-driven reporter – cell-based, HeLa, luciferase, CREF/GAPDH counter-screen panel, dose response (AID 624167); settings: CREF/GAPDH counter-screens; run 2, dose range 1, at 100 µM (top of the series)

| Structure (SMILES) | inhibition |
| --- | --- |
| COc1ccccc1Nc1nc(-c2sc(NC(=O)c3ccco3)nc2C)cs1 | 40.3% |
| Cc1cc(C2=NNC(=NC3CC3)SC2)c(C)n1-c1ccccc1F | 97.5% |
| COc1ccc(-n2cc(-c3ccccc3)c3c(N4CCOCC4)ncnc32)cc1 | 67.2% |
| CCOC(=O)c1c(SCCN2CCCCC2)n(-c2ccccc2)c(=S)n(-c2ccccc2)c1=O | 94.6% |
| O=C(COc1ccc2c(c1)CCC2)Nc1ccccn1 | 94.5% |
| O=C(NNC(=O)c1cccnc1SCc1cccc([N+](=O)[O-])c1)c1ccccn1 | 42.9% |
| COc1cc(NS(C)(=O)=O)ccc1Nc1c2ccccc2nc2ccccc12 | 95.2% |
| NS(=O)(=O)c1ccc(CCNc2nn3c(-c4ccc(F)c(Cl)c4)cnc3s2)cc1 | 14.8% |
| O=C(NCCc1ccccc1)c1ccc2c(c1)OCO2 | 93.7% |
| C(=N\Nc1ccc2ccccc2n1)/c1ccc2c(c1)OCCO2 | 101% |
| O=C(c1ccco1)N1CCN(C(c2ccccc2Cl)c2nnnn2Cc2cccs2)CC1 (stereo not given) | -17.6% |
| O=C(NCCc1ccccc1)c1ccc2c(c1)OCCCO2 | 99.5% |
| CC1CCN(c2ccc(-c3cccs3)nn2)CC1 | 96.2% |
| COc1ccc(C(=O)NNC(=O)c2ccccn2)cc1 | 98.5% |
| CC(C)CC1C(=O)N(Cc2cn(Cc3ccco3)nn2)CCS(=O)(=O)N1Cc1ccc(-c2ccc(F)cc2)cc1 (stereo not given) | 100% |
